By AC50 is commonly meant the concentration giving half of the maximal activity seen.

Active and inactive are the calls of the source. The calls were made as follows: active = hit-call score of the fitted dose curve at least 0.9, where 1 is the maximum; inactive = score below 0.9.

The nature of the assay: ATG_EGR_CIS: Attagene CIS-FACTORIAL HepG2 Assay for human Early Growth Response 1 (EGR1) (AID 2282938). As to conditions: HepG2 Attagene CIS-FACTORIAL EGR reporter mRNA; actives raise or lower the signal. On the procedure:
ATG_CIS is a cell-based, multiplexed-readout assay that uses HepG2, a human liver cell line, with measurements taken at 24 hours after chemical dosing in a 24-well plate.ATG_EGR_CIS is one of 52 assay component(s) measured or calculated from the ATG_CIS assay. It is designed to make measurements of mRNA induction, a form of inducible reporter, as detected with fluorescence intensity signals by Reverse transcription polymerase chain reaction (RT-PCR) and Capillary electrophoresis technology.Data from the assay component ATG_EGR_CIS was analyzed into 1 assay endpoint. This assay endpoint, ATG_EGR_CIS, was analyzed with bidirectional fitting relative to DMSO as the negative control and baseline of activity. Using a type of inducible reporter, measures of mRNA for gain or loss-of-signal activity can be used to understand the reporter gene at the transcription factor-level as they relate to the gene EGR1. Furthermore, this assay endpoint can be referred to as a primary readout, because this assay has produced multiple assay endpoints where this one serves a reporter gene function. To generalize the intended target to other relatable targets, this assay endpoint is annotated to the dna binding intended target family, where the subfamily is zinc finger.
Human liver HepG2 cells are transiently transfected with multiple reporter transcription units (MRTUs) in 6-well plates using FuGene 6 reagent (Roche; 3 ml FuGene/1 mg DNA). The MRTU constructs are regulated by a cis-regulating element (promoter). […] A major difference between the CIS and TRANS system is that in CIS activities of endogenous TFs are measured, whereas the TRANS assay evaluates changes in activities of exogenous, chimeric NR-Gal4 proteins. […] At the end of 24 hour incubation, total RNA was isolated using TriZol reagent (Invitrogen). The isolated RNA is then reverse-transcribed using oligo(dT) primer and Mo-MLV reverse transcriptase (Invitrogen) with DNAse I (Ambion) treatment for 30 min. The one-tenth of the produced cDNA was amplified by PCR using Taq DNA polymerase (Invitrogen) and two reporter sequence-specific primers. The PCR products were fluorescently labeled by primer extension with 6-arboxyfluorescein (6-FAM) 5'-labeled reporter sequence-specific primer (2 min at 95 C, 20 s at 68 C and 10 min at 72 C) and these products were digested with 5U of HpaI (New England Biolabs) for 2h at 37 C. The fragments were purified using Qiaquick PCR columns (Qiagen), analyzed on an ABI 3130xL genetic analyzer (Applied Biosystems) with peak positions identified by using a set of X-rhodamine (ROX)-labeled MapMarker1000 molecular weight standards (BioVentures). The raw capillary electrophoresis data was processed using Attagraph software (Attagene).
Regarding `CC(C)(O)c1coc(S(=O)(=O)NC(=O)Nc2c3c(cc4c2CCC4)CCC3)c1`, the call was inactive.
Still for that read-out and setting: then `O=C1CCC(N2C(=O)c3ccccc3C2=O)C(=O)N1` (stereo not given), with “inactive”.
For `Fc1ccccc1[C@@H](F)COC1CCC(Nc2ncnc3[nH]ncc23)CC1` (stereo not given in full), the AC50 is 5.72 µM (active).
In the case of `CCCCC(CC)COC(=O)c1ccc(C(=O)OCC(CC)CCCC)cc1` (stereo not given), the result was inactive.
Still for that read-out and setting: then `CC(C)CC(C)(O)C#CC(C)(O)CC(C)C` (stereo not given), with “inactive”.
With `CN(C)c1ccc(Cc2ccc(N(C)C)cc2)cc1`, the AC50 is 25.6 µM (active).
Still for that read-out and setting: then `CCc1cc(SCc2sc(-c3ccc(C(F)(F)F)cc3)nc2CN2CCN(c3ccc(OC)cc3)CC2)ccc1OCC(=O)O`, with 15.8 µM (active).
With `CCC(C)(C)C(=O)O[C@H]1C[C@@H](C)C=C2C=C[C@H](C)[C@H](CC[C@@H]3C[C@@H](O)CC(=O)O3)[C@H]21`, the outcome was inactive.
The same measure, in the same setting: then `CC(O)CN(CCN(CC(C)O)CC(C)O)CC(C)O` (stereo not given), with “inactive”.
Same read-out and setting: under `CCCCCCCCCCCCc1ccccc1` stands “inactive”; under `C1N2CN3CN1CN(C2)C3`, “inactive”.
On the same count and under the same terms, then `CC(=O)OC[C@H]1O[C@@](COC(C)=O)(O[C@H]2O[C@H](COC(C)=O)[C@@H](OC(C)=O)[C@H](OC(C)=O)[C@H]2OC(C)=O)[C@@H](OC(C)=O)[C@@H]1OC(C)=O`, with “inactive”; and `CC(C)=CCC/C(C)=C\CO`, with “inactive”.
For the molecule `O=P(OC(CCl)CCl)(OC(CCl)CCl)OC(CCl)CCl`, the AC50 is 63.5 µM (active).
For the molecule `Nc1cccc(N)c1`, the molecule was called inactive.
Same read-out and setting: under `CC(=O)OCCC(C)C` stands “inactive”.
Same read-out and setting: under `C1=CCCC=CCCC=CCC1` stands “inactive”; under `NC(=O)NO`, “inactive”.
`O=C(NS(=O)(=O)/C=C/c1ccccc1)c1ccc(F)cc1Cl`: the molecule was called inactive.
On the same count and under the same terms, then `Cc1c(-c2cccnc2)c2ccccc2n1CCCCC(=O)O`, with “inactive”.
Regarding `Cc1ccc(S(=O)(=O)O)cc1C`, the result was inactive.
The same measure, in the same setting: under `Cn1c(=O)cc(Oc2ccc(F)cc2F)c2cnc(NCC(C)(C)O)nc21` stands “inactive”; under `CCOCCOCCOCCO`, “inactive”.
As for `O=C(CCCCCCCCc1cccnc1)N1CCC(C=C(c2ccccc2)c2ccccc2)CC1`, the AC50 is 17 µM (active).
In the case of `CNS(=O)(=O)c1cc(C(=O)N2CCC(CCN3C4CCC3CC(n3c(C)nc5ccccc53)C4)(c3cccc(F)c3)CC2)c(Cl)cc1F` (stereo not given), the result was inactive.
Consider `CC[C@H]1CC[C@H](NCc2cc3c(cc2OC)[C@H]2C[C@H]2C(=O)N3C)[C@H](c2ccccc2)N1`, for which the AC50 was 71.3 µM (active).
Regarding `CC/C(=C\C(=N/O)C(N)=O)C(C)[N+](=O)[O-]` (stereo not given), the call was inactive.
With `CC(C)=CCCC(C)=CC=O`, the AC50 is 100 µM (active).
Regarding `COC(=O)c1ccccc1O`, the molecule was called inactive.
In the case of `O=C(O)c1cccc(Oc2ccccc2)c1`, the call was inactive.
The same measure, in the same setting: under `O=C(O)c1cc(N=Nc2ccc(S(=O)(=O)Nc3ccccn3)cc2)ccc1O` stands “inactive”; under `Cn1c(=O)c2c(ncn2C)n(C)c1=O`, “inactive”; under `CC(C)CCO`, “inactive”.
Same read-out and setting: under `CCCCCCCCCCCCCCCO` stands “inactive”; under `CCOC(=O)COc1ccc2c(c1)CC(NCC(O)c1cccc(Cl)c1)CC2` (stereo not given), “inactive”.
`Oc1ccc2c(c1)-c1ccccc1C2`: the AC50 is 38.6 µM (active).
Turning to `Cn1cnc([N+](=O)[O-])c1Sc1ncnc2nc[nH]c12`, the outcome was inactive.
Consider `CCn1nc(Cc2ccccc2)cc1C1CCN(C[C@H]2C[C@H](N(C)[C@@H](C(=O)O)C(C)C)C[C@@H]2c2cccc(F)c2)CC1`, for which the AC50 was 155 µM (active).
On to `C=CC(=C)CCC=C(C)C`, for which the call was inactive.
The same measure, in the same setting: then `CCN(C(=O)c1cc(C)cc(OC[C@H](C)Nc2ccncc2)c1)C(C)C`, with “inactive”.

The record behind these values is PubChem BioAssay (EPA / NIEHS).
